Sampled rows, rich in hits. Any-hit rate of the full collection: about 4.1%.
ssDAF12 agonist = activates DAF-12 receptor from parasite S. stercoralis; 370,000 tested, 1% active; HEK293 ssDAF-12/GRIP1 lit1-tk-luc reporter, luminescence; % of 3 µM dafachronic acid response; AID 652126; activation, % at 6.8 µM;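 active means activation above the mean over all tested compounds plus 3 SD, cut at about 0.9% in these data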;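 further: 0% = DMSO-only wells and 100% = 3 µM delta7-dafachronic acid wells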
hcDAF12 agonist = activates DAF-12 receptor from parasite H. contortus; HEK293 hcDAF-12 lit1-tk-luc reporter, luminescence; 0% DMSO, 100% Δ7-dafachronic acid; activation, % at 6.8 µM; AID 652067; 370,000 tested, 1.4% active;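 active means activation above the mean of all tested compounds plus 3 SD, cut at about 5.5% in these data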;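 further: 100% = response to 3 µM Δ7-dafachronic acid high control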
DAX1 inh-1 = blocks DAX1 repression of SF-1 activated StAR promoter | HEK293T StAR-luciferase reporter, SF-1/DAX-1 repression relief | inhibition, % at 6.8 µM | 370,000 tested, 1.1% active | AID 652010;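 active means inhibition above the mean over all tested compounds plus 3 SD, cut at about 3.6% in these data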;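 further: 0% = DAX-1 cells with DMSO and 100% = cells lacking DAX-1 with DMSO; higher inhibition means more luminescence from relief of DAX-1 repression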
DAX1 inh-2 = inhibits human nuclear receptor DAX1 | P51843 | HEK293 Gal4-DAX1 luciferase reporter, luminescence | inhibition, % at 6.75 µM | 340,000 tested, 0.99% active;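 active means inhibition above the mean over all tested compounds plus 3 SD, cut at about 4.2% in these data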;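 further: 0% = DAX1-transfected cells with DMSO and 100% = empty-vector control cells with DMSO; inhibition shows as a rise in luminescence from relieved DAX1 repression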
Target sequence (P51843 207-470 limits assumed): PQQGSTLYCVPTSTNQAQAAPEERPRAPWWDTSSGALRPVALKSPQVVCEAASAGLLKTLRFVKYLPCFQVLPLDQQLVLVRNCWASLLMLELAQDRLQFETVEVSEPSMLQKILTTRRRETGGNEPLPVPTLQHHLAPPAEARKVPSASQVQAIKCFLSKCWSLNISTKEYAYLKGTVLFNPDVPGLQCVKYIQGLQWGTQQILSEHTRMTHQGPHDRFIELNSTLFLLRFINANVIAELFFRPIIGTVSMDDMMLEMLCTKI
hgDAF-12 ag = hgDAF-12 agonism, primary luciferase screen; HEK293 GAL4-hgDAF12 UAS-luciferase reporter, agonist luminescence; normalized to butyrate control; activation, % at 6.8 µM; 370,000 tested, 1.8% active;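 active means activation above a cutoff set at the mean of all screened compounds plus 3 SD, cut at about 10% in these data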;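 further: 0% = DMSO wells and 100% = sodium butyrate wells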
DAX1 inh confirm = confirmation of human DAX1 (NR0B1) inhibitors; shares compounds with DAX1 inh-1; HEK293T StAR-promoter luciferase reporter, SF-1/DAX-1 repression; inhibition, % at 6.8 µM; 2,400 tested, 87% active;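 active means inhibition above the average of every tested compound plus 3 SD, cut at about 3.8% in these data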;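 further: 0% = DAX-1 cells with DMSO and 100% = no DAX-1 control cells with DMSO; active compounds raise luminescence by relieving repression of the StAR reporter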
Target sequence (P51843 whole entry, looked up): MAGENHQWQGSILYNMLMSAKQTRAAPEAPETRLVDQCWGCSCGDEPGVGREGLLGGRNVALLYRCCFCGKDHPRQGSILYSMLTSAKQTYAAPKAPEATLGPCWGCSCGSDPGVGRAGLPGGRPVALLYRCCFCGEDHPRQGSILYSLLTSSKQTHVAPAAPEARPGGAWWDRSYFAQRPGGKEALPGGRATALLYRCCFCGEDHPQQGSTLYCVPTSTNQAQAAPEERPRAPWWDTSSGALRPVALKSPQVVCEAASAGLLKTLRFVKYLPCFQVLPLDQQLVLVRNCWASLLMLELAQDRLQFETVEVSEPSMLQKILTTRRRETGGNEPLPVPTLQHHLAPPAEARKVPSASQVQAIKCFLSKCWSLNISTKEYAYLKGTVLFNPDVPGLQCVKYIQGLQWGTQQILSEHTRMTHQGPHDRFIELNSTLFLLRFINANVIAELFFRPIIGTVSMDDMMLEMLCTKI
SF1 mutant ctr = nonselective inhibitor or artifact in SF-1 mutant DAX1 counter-screen; 2,400 tested, 78% active; inhibition, % at 6.8 µM; shares compounds with DAX1 inh-1; HEK293 StAR-luciferase, SF-1 AF2 mutant, luminescence;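 active means inhibition above the mean of all tested compounds plus 3 SD, cut at about 3% in these data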;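 further: 0% = DAX-1 transfected cells with DMSO and 100% = cells without DAX-1 with DMSO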
LXR ag = LXR-beta agonism as hcDAF-12 counter-screen; 3,400 tested, under 10 active; shares compounds with hcDAF12 agonist; HEK293 Gal4-LXR tk-luc reporter, luminescence, 24 h; normalized: DMSO 0%, positive control 100%; activation, % at 6.8 µM;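 active means mean percent activation of the reporter above a cutoff set as the average over tested compounds plus their standard deviation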
hcDAF12 conf = confirmation of H. contortus DAF-12 agonists | activation, % at 6.8 µM | shares compounds with hcDAF12 agonist | HEK293 hcDAF-12 lit1-tk-luc reporter, luminescence; % of Δ7-dafachronic acid response | 3,400 tested, 61% active;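 active means mean activation across triplicate tests above the threshold derived from the earlier primary screen, cut at about 5.5% in these data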;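 further: 0% = DMSO only wells and 100% = 3 µM Δ7-dafachronic acid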
hgDAF12 conf = confirmation of H. glycines DAF-12 agonists. shares compounds with hgDAF-12 ag. HEK293 GAL4-hgDAF12 luciferase reporter, agonist mode; percent of butyrate response. activation, % at 6.8 µM. 3,300 tested, 80% active;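 active means mean activation over triplicate wells above the hit cutoff derived from the earlier primary screen, cut at about 11% in these data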;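 further: 0% = DMSO low control and 100% = 2 mM sodium butyrate high control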
LXRb DAF12 ctr = activates human LXR-beta, counter-screen for DAF-12 agonists; HEK293 Gal4-LXR luciferase reporter, 24 h; 3,300 tested, under 10 active; shares compounds with hgDAF-12 ag; activation, % at 6.8 µM;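 active means mean activation of the triplicate above a set limit carried over from the primary screen, none filed active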
Numbers without * were called inactive; . = no result shown.

SMILES	ssDAF12 agonist	hcDAF12 agonist	DAX1 inh-1	DAX1 inh-2	hgDAF-12 ag	DAX1 inh confirm	SF1 mutant ctr	hgDAF12 conf	LXRb DAF12 ctr	others
CCOc1ccc(-c2nnc(SCC(=O)N3CCNC3=O)o2)cc1	0.7	6.2*	6.2*	0.8	13.9*	11.9*	5.3*	15.0*	0.9
S=C(c1ccc(-c2ccc(Cl)cc2)o1)N1CCCCC1	0.2	3.8	5.3*	4.8*	15.4*	14.8*	9.0*	19.7*	1.0
COc1ccc2c(CN(C)Cc3ccccc3)cc(=O)oc2c1	0.8	2.3	7.2*	.	15.0*	7.6*	4.1*	14.9*	0.9
Cn1c(=NC(=O)c2ccco2)sc2ccccc21	4.0*	19.9*	7.1*	2.7	21.1*	8.1*	4.9*	20.0*	0.9	LXR ag=1.3;hcDAF12 conf=15.7*
Fc1ccc2nc(N3CCCC3)sc2c1	-0.8	4.8	5.2*	1.3	28.1*	7.9*	5.0*	15.1*	0.9
O=Cc1cn(CC(=O)N2CCOCC2)c2ccccc12	-0.7	0.4	0.0	0.2	0.0	.	.	.	.
Cc1ccc2nc(NC(=O)c3ccc4ncsc4c3)sc2c1	0.1	3.9	6.2*	0.3	15.3*	11.3*	7.1*	13.5*	0.6
COc1ccc(CNC(=O)c2ccc(N3CCOCC3)c([N+](=O)[O-])c2)cc1	-1.4	0.4	-0.6	-0.1	-0.9	.	.	.	.
CCOc1ccc2nc(NC(=O)Nc3cccs3)sc2c1	0.7	7.9*	9.2*	2.8	26.8*	18.6*	12.8*	26.8*	1.2	LXR ag=1.8;hcDAF12 conf=4.6
CCC1(c2ccc(OC)cc2)NC(=O)N(CC(=O)c2ccc3c(c2)OCCO3)C1=O (stereo not given)	-0.4	-2.0	1.2	1.5	0.1	.	.	.	.
Cc1ccc(OCc2nc(-c3cccs3)no2)c([N+](=O)[O-])c1	1.9*	7.1*	12.0*	0.2	14.1*	14.9*	7.1*	18.6*	1.2	LXR ag=1.4;hcDAF12 conf=7.6*
Cc1cc(F)ccc1-c1cc(C(=O)Nc2ccccc2)[nH]n1	1.5*	11.9*	12.0*	.	20.6*	15.2*	5.8*	20.1*	1.2	LXR ag=1.8;hcDAF12 conf=13.9*
COC(=O)[C@]12C[C@H](CC(=O)NCc3ccc(C)o3)C(=O)N(CCc3ccc(OC)c(OC)c3)C1=C[C@H](C(C)(C)C)O[C@@H]2C	-1.1	-2.3	-0.8	.	-1.3	.	.	.	.
COC(=O)C[C@@H]1CC[C@H]2[C@@H](COc3ccc(NC(=O)NC(C)C)cc3C(=O)N2C)O1	-1.6	-1.4	0.0	.	0.5	.	.	.	.
CCOCC(=O)Nc1cc(C(=O)NCCc2ccccc2)ccc1Cl	-0.1	3.9	4.5*	1.9	14.3*	9.0*	4.3*	12.9*	0.4
Cc1cc(C(=O)OCC(=O)NC(C)c2ccc(F)cc2)c(C)o1 (stereo not given)	-0.7	-1.8	-1.0	-0.2	-1.0	.	.	.	.
COC(=O)[C@]12C[C@H](CC(=O)N3CCSCC3)C(=O)N(Cc3cccc4ccccc34)C1=C[C@H](COCc1ccccc1)O[C@@H]2C	-2.1	-3.0	-0.5	.	-5.3	.	.	.	.
O=C(Nc1nnc([C@@H]2C[C@H](O)[C@@H](CO)O2)s1)c1cccc2ccccc12	0.8	3.6	5.0*	.	24.8*	8.7*	5.6*	13.2*	0.5
O=C(Nc1nc2ncccn2c1-c1ccc(F)cc1)C1CC1	-0.9	-2.6	-0.4	.	-0.8	.	.	.	.
COc1ccc2nc(NC(=O)Nc3ccccc3)sc2c1	0.6	8.1*	11.3*	0.0	22.2*	14.1*	8.8*	23.1*	1.3	LXR ag=2.0;hcDAF12 conf=5.1
O=C(COc1ccccc1[N+](=O)[O-])Nc1ccc2c(c1)OCO2	0.3	9.2*	6.7*	2.7	15.5*	6.8*	4.1*	11.8*	0.7	LXR ag=0.8;hcDAF12 conf=5.8*
Cn1c(-c2ccc(F)cc2)cnc1SCC(=O)N1CCCc2ccccc21	-0.9	-2.0	0.1	1.2	0.2	.	.	.	.
N/C(=N\OC(=O)c1ccc(Cl)cc1Cl)c1ccc(Cl)cc1	0.0	2.2	-0.1	4.2	2.3	.	.	.	.
O=C(Nc1ccc2c(c1)OCO2)c1ccc(Cl)cc1Cl	-0.2	10.8*	15.9*	-0.1	18.4*	14.5*	5.0*	17.4*	1.1	LXR ag=1.6;hcDAF12 conf=6.6*
CC(C)C1N=C(NC(=O)OCc2ccccc2)NC1=O (stereo not drawn) (tested in a mixture with another compound)	-1.3	1.0	-1.5	.	3.1	.	.	.	.
SMILES	ssDAF12 agonist	hcDAF12 agonist	DAX1 inh-1	DAX1 inh-2	hgDAF-12 ag	DAX1 inh confirm	SF1 mutant ctr	hgDAF12 conf	LXRb DAF12 ctr	others
Oc1ccccc1-c1cc(-c2ccccc2Cl)[nH]n1	4.0*	19.2*	8.6*	1.1	25.1*	18.7*	10.5*	26.8*	1.3	LXR ag=2.0;hcDAF12 conf=14.7*
CCCCOc1ccc(-c2cnc3ccccc3n2)cc1	0.3	9.0*	6.8*	1.4	22.9*	14.2*	3.5*	12.5*	1.3	LXR ag=1.7;hcDAF12 conf=6.4*
Cc1ccc(Cc2c(-c3ccc(C)cc3)nc3cc(C)ccn23)cc1	-0.2	1.9	6.2*	2.1	17.8*	2.0	0.5	3.5	0.3
CSCc1ccc(C(=O)Nc2ccc(C(N)=O)cc2)cc1	-0.1	4.4	5.3*	2.9	13.3*	9.6*	5.0*	13.1*	0.7
CC(C)CN1CCN(CC#Cc2ccccc2)CC1CCO (stereo not given)	-1.3	0.9	1.5	2.6	-1.1	.	.	.	.
COC(=O)c1cc(-c2cccc(C(C)C)c2)c(=O)n2c1CCC2	-1.4	-0.5	-1.7	.	-4.5	.	.	.	.
COc1ccc2c(c1)Cc1sc(NC(=O)c3ccco3)nc1-2	-0.3	4.5	2.3	2.3	6.9	.	.	.	.
COC(=O)[C@H](CC(C)C)N(Cc1cn(Cc2ccc(C)cc2)nn1)S(=O)(=O)c1ccccc1Br	-1.3	-3.8	-1.4	.	-5.8	.	.	.	.
CCN(CC(=O)Nc1c(F)cccc1F)C(=O)CCNC(=O)c1ccc([N+](=O)[O-])cc1	-0.6	-2.3	-0.2	-0.4	-3.4	.	.	.	.
Cc1occc1-c1nnc(SC(C)C(=O)Nc2ccccc2F)o1 (stereo not given)	0.0	4.0	10.4*	0.0	14.6*	9.5*	7.1*	13.7*	0.5
Cc1nc2scc(-c3cccs3)c2c(=O)[nH]1	-1.5	-1.3	-0.7	-0.1	-2.3	.	.	.	.
